Experimental data taken from PubChem BioAssay AID1851 (National Center for Advancing Translational Sciences (NCATS), 2009).
Hit rate of the full screen: of about 16,000 compounds, about 4,000 (25%) were called active. About 26% were inconclusive and are not listed. Calls follow the shape of the dose curve; as a rule, active = well fitted curve in the direction sought with a large enough effect; inconclusive = small, poorly fitted or top-dose-only effect, or effect the other way; inactive = no such curve, though single readings can be large or run the other way. These entries were drawn from the full list.

biological target: Cytochrome P450 2C9 (Homo sapiens) (UniProt P11712); assay: Cytochrome panel assay with activity outcomes; conditions: recombinant CYP, pro-luciferin dealkylation, luminescence, p450-cyp2c9; series mostly up to 57.1 µM; activity, negative = inhibition: at the top concentration
% is scaled to controls: 0 for no effect and ±100 for the full control effect.

Chain of Cytochrome P450 2C9 (Homo sapiens) (P11712 whole entry, looked up): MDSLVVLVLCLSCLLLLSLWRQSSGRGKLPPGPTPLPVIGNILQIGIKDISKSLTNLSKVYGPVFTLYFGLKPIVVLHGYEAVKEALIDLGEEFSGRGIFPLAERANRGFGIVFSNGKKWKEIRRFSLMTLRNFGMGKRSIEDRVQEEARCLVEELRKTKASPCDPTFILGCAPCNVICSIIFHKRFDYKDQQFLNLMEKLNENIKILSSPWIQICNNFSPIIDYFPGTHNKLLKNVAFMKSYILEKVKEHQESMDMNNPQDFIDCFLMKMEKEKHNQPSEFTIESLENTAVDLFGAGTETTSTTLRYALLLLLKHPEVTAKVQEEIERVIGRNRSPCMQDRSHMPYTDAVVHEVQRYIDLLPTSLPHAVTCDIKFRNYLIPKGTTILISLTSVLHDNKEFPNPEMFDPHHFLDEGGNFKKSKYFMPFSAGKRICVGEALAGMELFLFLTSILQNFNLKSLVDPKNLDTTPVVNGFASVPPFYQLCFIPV

Row | SMILES | activity, negative = inhibition | AC50
1 | COc1ccc(-c2cc(C(=O)NCc3cccnc3)no2)cc1OC | 23.4% (inactive) | –
2 | COc1ccc(/C=N/NC(=O)CCCOc2ccc(Cl)cc2Cl)cc1[N+](=O)[O-] | – | 2.24 µM (active)
3 | CCOC(=O)c1c(C(C)(C)C)oc2ccc(O)cc12 | – | 20 µM (active)
4 | O=C(c1cccc(F)c1)N1CCC2(CCCN(c3ncccn3)C2)CC1 | – | 15.8 µM (active)
5 | Oc1ccc(CNCc2ccccc2)c2cccnc12 | -9.84% [at 11.4 µM] (inactive) | –
6 | COc1ccc(COC(=O)N/N=C2/C[C@@H](O)[C@@H](O)[C@@H]3[C@H]4C(=O)N(c5ccc(F)cc5F)C(=O)[C@@H]4CC[C@H]23)cc1 | -4.97% [at 11.4 µM] (inactive) | –
7 | CN(C)C(=O)c1ccc(-c2nccc(NCc3cccnc3)n2)cc1 | 5.1% [at 2.29 µM] (inactive) | –
8 | CCCCNC(=O)NS(=O)(=O)c1ccc(C(=O)OC(C)C)o1 | – | 2.82 µM (active)
9 | COc1ccc(CCNC[C@H](O)c2ccc(O)cc2)cc1OC | 5.84% (inactive) | –
10 | CN(C1CCCCC1)S(=O)(=O)c1ccc(NC(=S)NC(=O)c2cccs2)cc1 | – | 0.891 µM (active)
11 | CCN1CCCCC(=N/O)/C(=N/O)CCCC1 | -7.4% [at 11.4 µM] (inactive) | –
12 | Cc1cccc(NC(=O)CSc2nc(-c3ccccc3)c(C#N)c(=O)[nH]2)c1C | – | 0.355 µM (active)
13 | CNC(=O)c1ccc(-c2sc3nc(N4CCOCC4)c4c(c3c2N)CC(C)(C)OC4)o1 | – | 4.47 µM (active)
14 | COC(=O)c1ccc(NC(=O)C2CCCCC2C(=O)O)cc1 (stereo not given) | -24.6% (inactive) | –
15 | O=S1(=O)C=C(Oc2ccc3ccccc3c2)c2ccccc21 | – | 3.98 µM (active)
16 | FC(F)(F)c1ccccc1-c1ccc2ncnc(NC3CC3)c2c1 | -6.68% [at 2.29 µM] (inactive) | –
17 | CC(=O)NCCNc1nc(-c2cccc(NS(C)(=O)=O)c2)nc2ccccc12 | -9.35% [at 2.29 µM] (inactive) | –
18 | COC(=O)[C@@]1(Cc2ccc(F)cc2)[C@H]2c3cc(C(=O)N4CCCC4)n(CCN4CNCC4=O)c3C[C@H]2CN1C(=O)c1ccccc1 | – | 7.94 µM (active)
19 | Nc1nc2c(ncn2COCCO)c(=O)[nH]1 | – | inactive
20 | CC(C)n1nnc2ccccc2c1=O | -24.8% (inactive) | –
21 | C=CCn1c(SCC(=O)Nc2c(C)n(C)n(-c3ccccc3)c2=O)nc2sc(C)c(-c3ccccc3)c2c1=O | – | 14.1 µM (active)
22 | COC(=O)c1ccc(N2CCN(CC(=O)c3ccc(-c4ccccc4)cc3)CC2)c([N+](=O)[O-])c1 | – | 5.01 µM (active)
23 | Cc1ccc(-c2nnc(-c3ccc(NC(=O)c4cccs4)cc3)o2)cc1 | – | 5.01 µM (active)
24 | C=C(CC)C(=O)c1ccc(OCC(=O)O)c(Cl)c1Cl | – | 0.631 µM (active)
25 | CN(C)c1ccc(-c2cc(NCc3cccnc3)ncn2)cc1 | -1.19% [at 2.29 µM] (inactive) | –
26 | Cc1cnc(CNc2nc(-c3ccccc3Cl)nc3ccccc23)cn1 | 7.89% [at 2.29 µM] (inactive) | –
27 | O=C(NCCCN1CCCC1=O)Nc1ccc(F)c(Cl)c1 | – | inactive

Row | SMILES | activity, negative = inhibition | AC50
28 | N#CC(C#N)=NNc1ccc2cn[nH]c2c1 | – | 2.51 µM (active)
29 | COc1ccc(/C=C/C(=O)Nc2ccccc2C(=O)N2CCCC2)cc1 | – | 15.8 µM (active)
30 | Cc1c(Br)c([N+](=O)[O-])nn1CC(=O)NCc1ccccn1 | -8.45% (inactive) | –
31 | CN1CCN(c2ccc([N+](=O)[O-])cc2C(=O)N2CCOCC2)CC1 | 14.2% (inactive) | –
32 | CN(C)c1ccc(-c2cncnc2NCc2ccccc2)cc1 | -13.6% [at 2.29 µM] (inactive) | –
33 | O=C(Nc1nnc(C2CC2)s1)c1cc(S(=O)(=O)N2CCN(c3ccccc3)CC2)ccc1Cl | – | 7.08 µM (active)
34 | O=C1CC[C@](CCc2nc3ccccc3[nH]2)(c2ccccc2)C(=O)N1 | -12.8% [at 11.4 µM] (inactive) | –
35 | Cc1ccc(-n2nnnc2-c2cnc3ccc(Cl)cc3c2-c2ccccc2)cc1 | – | 8.91 µM (active)
36 | CC(C)NC(=O)N1CCCC2(CCN(C(=O)c3cc(C(F)(F)F)cc(C(F)(F)F)c3)CC2)C1 | -6.66% (inactive) | –
37 | COC(=O)[C@@]1(Cc2ccc(F)cc2)[C@H]2c3cc(C(=O)N4CCCC4)n(CCc4c[nH]c5ccccc45)c3C[C@H]2CN1C(=O)c1ccccc1 | – | 2.51 µM (active)
38 | CC(C)n1cc(/C=C2/SC(=O)N(CC(=O)Nc3ccc4c(c3)OCO4)C2=O)c2ccccc21 | – | 3.98 µM (active)
39 | O=C(Nc1ccc(Nc2ccc3c(c2)C(=O)c2ccccc2C3=O)c2c1C(=O)c1ccccc1C2=O)c1ccccc1 | -2.6% [at 11.4 µM] (inactive) | –
40 | O=C(O)c1cc2ccccc2c(S(=O)(=O)O)c1O | 10.7% [at 11.4 µM] (inactive) | –
41 | COC(=O)[C@@]1(Cc2ccc(F)cc2)[C@H]2c3cc(C(=O)N4CCCC4)n(CCc4ccc(O)c(O)c4)c3C[C@H]2CN1C(=O)c1ccccc1 | – | 3.16 µM (active)
42 | CCC/C=C(\CCC)C(NS(=O)(=O)c1ccc(C(F)(F)F)cc1)c1ccc(C(=O)OC)cc1 (stereo not given) | – | 3.16 µM (active)
43 | CCNc1ncc2nc(C)c(=O)n(CCc3ccccc3)c2n1 | -5.9% (inactive) | –
44 | CCOc1cc(NC(=S)Nc2cccc(C)c2)c(OCC)cc1NC(=O)CC(C)C | -19.7% (inactive) | –
45 | Cc1cccc(OCCn2c(S(=O)(=O)O)nc3ccccc32)c1 | – | 5.62 µM (active)
46 | COc1ccccc1N1CCN(C(=O)C(NS(=O)(=O)c2cccs2)c2ccccc2)CC1 (stereo not given) | – | 11.2 µM (active)
47 | Cc1cnc(CNc2ccnc(-c3ccccc3C)n2)cn1 | 11.5% [at 2.29 µM] (inactive) | –
48 | COc1ccc(CNc2ccnc(-c3ccc4c(c3)OCO4)n2)c(OC)c1 | -25.6% [at 2.29 µM] (inactive) | –
49 | CCCC[C@@H]1CN2[C@H](c3ccc(Br)cc3)[C@@H](C)CC[C@H]2C(=O)O1 | -13.2% [at 11.4 µM] (inactive) | –
50 | C[N+](C)(C)CCCCCCCCCC[N+](C)(C)C | – | inactive
51 | c1ccc(CCCNc2nnnc3ccccc23)cc1 | -19.1% [at 11.4 µM] (inactive) | –
52 | COc1ccccc1/C=C/C=N/N1CCN(Cc2cccc3ccccc23)CC1 | 25.5% (inactive) | –
53 | O=C(O)[C@H]1CCCC[C@@H]1C(=O)Nc1nc2ccccc2[nH]1 | 2.98% [at 11.4 µM] (inactive) | –
54 | O=C(O)COC(=O)Cc1ccccc1Nc1c(Cl)cccc1Cl | – | 1.58 µM (active)

Row | SMILES | activity, negative = inhibition | AC50
55 | Cc1ncn(-c2ccccc2O)c1C | 9.91% [at 11.4 µM] (inactive) | –
56 | COC(=O)Cn1cnc(=O)c(C#N)c1/C=C/N(C)C | – | inactive
57 | O=C(O)c1ccc(C(=O)c2ccccc2C(=O)O)cc1C(=O)O | -6.86% [at 11.4 µM] (inactive) | –
58 | NC([N-]/N=C/c1ccccn1)=[S]=[Fe].O=S(=O)(O)O | -29.5% [at 11.4 µM] (inactive) | –
59 | O=C(c1ccc2c(c1)N(Cc1ccc(F)cc1)C(=O)CS2)N1CCOCC1 | – | 17.8 µM (active)
60 | CC(=O)N[C@H](Cc1ccc(O)cc1)C(=O)O | 2.06% [at 11.4 µM] (inactive) | –
61 | O=C(O)CN1CCN(Cc2ccccc2Cl)C1=O | -29.3% (inactive) | –
62 | c1ccc(CN2CCC3(CCCc4ccccc43)CC2)cc1 | -8.57% (inactive) | –
63 | CCOc1cc(/C=N/NC(=O)COc2cccc(C)c2)ccc1OC(=O)c1cccs1 | – | 3.16 µM (active)
64 | O=C(c1cnccn1)N1CCC2(CCCN(c3ccccn3)C2)CC1 | – | inactive
65 | O=Nc1c(O)n(Cc2ccc(Cl)cc2)c2ccccc12 | – | 1.26 µM (active)
66 | Cc1ccc(-n2nc(C)c3c2OC(N)=C(C#N)C3c2ccco2)cc1 (stereo not given) | – | 6.31 µM (active)
67 | Cc1ccc(/C(O)=C2/C(=O)C(=O)N(CCCn3ccnc3)C2c2ccccn2)cc1 (stereo not given) | – | 4.47 µM (active)
68 | C#C[C@H](N)CCC(=O)O | 13.6% (inactive) | –
69 | C=CCOc1c2ccc(C(=O)NC3CCCc4ccccc43)cc2nn1C (stereo not given) | -24.9% (inactive) | –
70 | CN(C)CCOC(=O)C1(c2ccccc2)CCOCC1 | -19.5% (inactive) | –
71 | N#Cc1c(N2CCN(C(=O)c3ccccc3Cl)CC2)nc(-c2ccccc2)c2c1CCCC2 | – | 2.51 µM (active)
72 | Cc1[nH]nc(Nc2ccccc2)c1[N+](=O)[O-] | – | 20 µM (active)
73 | Cn1c(=O)c(-c2cc(F)cc(F)c2)nc2cnc(N3CCOCC3)nc21 | 10.6% (inactive) | –
74 | CC(N)=O | 4.3% (inactive) | –
75 | Cc1ccccc1-c1cncnc1NC1CCNCC1 | 1.54% [at 2.29 µM] (inactive) | –
76 | COc1cccc(-c2nc(NCc3cnc(C)cn3)c3ccccc3n2)c1 | 0.563% [at 2.29 µM] (inactive) | –
77 | CO[C@H]1COC(=O)CCC[C@@H](C)[C@H](OC)COC(=O)[C@H]2CCCN2C(=O)C/C=C\[C@@H]1C | 5.44% [at 11.4 µM] (inactive) | –
78 | COc1ccccc1CNc1cc(-c2cccnc2)ncn1 | -0.576% [at 2.29 µM] (inactive) | –
79 | c1cncc(-c2nc(N3CCNCC3)c3ccccc3n2)c1 | -1.35% [at 2.29 µM] (inactive) | –
80 | CCOc1ccc(CC(=O)C2C(=O)CCCC2=O)cc1OCC | – | 7.08 µM (active)
